The values that follow come from PubChem BioAssay (NCATS).

A short description of test [1]: P-glycoprotein substrates identified in KB-8-5-11 adenocarcinoma cell line, qHTS therapeutic library screen (AID 1346987). Further: nearly all actives have a fitted effect of over 65% in size. The procedure, abridged:
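Compounds are pinned in dose-response onto KB-8-5-11 cells (500 cells/well, colchicine-free medium) and left 72 h at 37 degree C. CellTiter-Glo luminescence then yields AC50 values.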
A general note: qHTS replaces the single test concentration by a dilution series.

Test [2] has as its system Zika virus NS2B-NS3 protease (unlinked complex). As to the kind of experiment: Primary screen GU Rhodamine qHTS for Zika virus inhibitors: Unlinked NS2B-NS3 protease assay (AID 1347159). Further: nearly all actives have a fitted effect of over 60% in size. Further: potency means the concentration at half of the fitted maximal effect. On activity change, negative = inhibition: on the % scale 0 is the no-effect control and ±100 the full control effect. The procedure, abridged:
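Buffer 10 mM Tris-HCl pH 8.0, 0.01% Tween 20. Unlinked protease 25 nM; compound preincubation 15 min, RT, protected from light. Substrate Rhod110, 1.5 microM; ~15% conversion in 15 min.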

The nature of test [3]: Primary fluorescence-based thiol-reactive (MSTI) qHTS assay for identification of artifact compounds. (AID 1845221). Further: nearly all actives have a fitted effect of over 65% in size. Further: potency means the concentration at half of the fitted maximal effect. The procedure, abridged: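 A multi-concentration qHTS design tested compounds against 4 uM MSTI, pH 7.4 phosphate-buffered saline. Plates were protected from light for 1 h at room temperature before imaging fluorescence.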
Test [4] is described as follows: Primary redox qHTS assay for identification of artifact compounds. (AID 1845223).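 Further: 0% = DMSO and 100% = reference compound.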 Summed up: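 Redox-cycling detection via DTT (250 uM final) oxidation coupled to Amplex Red (25 uM)/HRP (250 mU/mL) in HBSS. 15 min preincubation plus 30 min after DTT, room temperature. Ex/Em 525/598 nm; 4-parameter Hill fit against DMSO and 10 uM DA3003.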
For another test, the system named is KB-3-1. As to the kind of experiment: Cytotoxic Profiling of Annotated Libraries Using Quantitative High-Throughput Screening (AID 1296008). Further: nearly all actives have a fitted effect of over 60% in size. On max response: on the % scale 0 is the no-effect control and ±100 the full control effect. Conditions: Five cell lines viability, CellTiter-Glo ATP luminescence, 48-72 h; max response: stronger effect = lower value. The procedure, abridged:
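Compounds were pin-transferred onto cells and incubated 48 or 72 hr at 37 degree Celsius, 95% humidity. CellTiter-Glo was added, plates sat 10 min at room temperature, then ATP-coupled luminescence was imaged as the viability read-out.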
On the technique in general: In ATP-based viability assays light output follows the ATP content of the culture.

The subject of another test is CRL-7250. As to the kind of experiment: qHTS assay to identify novel small-molecules to repurpose for Merkel cell carcinoma treatment (AID 1296009). Further: nearly all actives have a fitted effect of over 60% in size. Conditions: MCC and control cell lines, CellTiter-Glo viability, 72 h; series mostly up to 92 µM. The procedure, abridged: (§1)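 Viability readout: ATP luminescence (CellTiter-Glo) after 72 hr drug exposure at 37 degree celsius. Dose-response format was 8 points for NPC and 11 points for MIPE; data normalized to in-plate controls.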

A further test has as its system CAOV3. As to the kind of experiment: Primary qHTS to identify gynecologic anti-cancer compounds using libraries of approved drugs and bioactive compounds (AID 1345084). Further: on the % scale 0 is the no-effect control and ±100 the full control effect; nearly all actives have a fitted effect of over 55% in size. Conditions: Gynecologic cancer cell panel viability, ATPlite luminescence, 48 h; series mostly up to 57.5 µM. The procedure, abridged:
(§2)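 ATP-based viability (ATPlite), 1,000 cells/well, 16 h pre-incubation, 48 h compound at 37 C, 5% CO2, 15 min RT before read.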

Another test has as its system HeLa. The test is described as above. The settings on record: Gynecologic cancer cell panel viability, ATPlite luminescence, 48 h; series mostly up to 57.5 µM. Summed up:
as §2

In a further test the test system is SKOV3. Described as above. Conditions: Gynecologic cancer cell panel viability, ATPlite luminescence, 48 h; series mostly up to 57.5 µM. Summed up: as §2
The next test has as its system HACAT. As to the kind of experiment: qHTS assay to identify novel small-molecules to repurpose for Merkel cell carcinoma treatment (AID 1296009). Further: nearly all actives have a fitted effect of over 60% in size. The settings on record: MCC and control cell lines, CellTiter-Glo viability, 72 h; at 44.8 µM (top of the series) unless noted. Summed up: as §1
Test [5] is described as follows: Primary qHTS for inhibitors of nuclear receptor binding SET domain protein 2 (NSD2) in an RCH-ACV wild type WT cells (2C) (AID 1645877). Further: nearly all actives have a fitted effect of over 70% in size.
Test [6] is described as follows: P-glycoprotein substrates identified in KB-3-1 adenocarcinoma cell line, qHTS therapeutic library screen (AID 1346986). Further: nearly all actives have a fitted effect of over 60% in size. The procedure, abridged:
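72 h cell-killing screen, 500 cells/well, CellTiter-Glo luminescence. Paired lines KB-3-1/KB-8-5-11; P-gp dependence checked by tariquidar co-treatment and HEK-293 MDR-19 versus empty-vector cells.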

Test [7] in a line: Primary qHTS to identify inhibitors of SARS-CoV-2 cell entry (AID 1645846; calls by dose curve; further: nearly all actives have a fitted effect of over 45% in size). Conditions: activity change, negative = inhibition: at 57.1 µM (top of the series) unless noted. Summed up: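 Entry measured by luciferase signal 48 h after adding SARS-CoV-2-S pseudotyped MLV particles to HEK293-ACE2 cells preincubated 1 h with compounds. Normalisation: bald particles and spike particles.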

Test [8] concerns the target Cytochrome P450 2D6 (Homo sapiens) (UniProt P10635). Description: Cytochrome P450 family 2 subfamily D member 6 (CYP2D6) small molecule antagonists: luciferase biochemical (cell-free) qHTS assay (AID 1645840; active means well fitted curve in the direction sought with a large enough effect in the repeat runs; an effect the other way counts as inactive or inconclusive; further: nearly all actives have a fitted effect of over 55% in size; further: potency means the concentration at half of the fitted maximal effect; on activity change, negative = inhibition: on the % scale 0 is the no-effect control and ±100 the full control effect). Summed up:
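P450-Glo CYP2D6 system: proluciferin substrate converted by enzyme to luciferin, read by luminescence proportional to activity. Enzyme-substrate mix with compound 10 min at room temperature, then NADPH regeneration 1 h before detection reagent.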

In test [9] the target is Cytochrome P450 2C9 (Homo sapiens) (UniProt P11712). As to the kind of experiment: Cytochrome P450 family 2 subfamily C member 9 (CYP2C9) small molecule antagonists: luciferase biochemical (cell-free) qHTS assay (AID 1645842; active means well fitted curve in the direction sought with a large enough effect in the repeat runs; an effect the other way counts as inactive or inconclusive; further: nearly all actives have a fitted effect of over 55% in size; further: potency means the concentration at half of the fitted maximal effect; on activity change, negative = inhibition: on the % scale 0 is the no-effect control and ±100 the full control effect). The procedure, abridged:
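P450-Glo CYP2C9 system: proluciferin substrate with enzyme in mix containing 0.4% BSA, 10 min at room temperature, then NADPH regeneration solution added and incubated 1 h at 37C. Detection reagent stopped reaction; luminescence read after 20 min as RLU.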

Molecules are shown by their SMILES. Results filed as inconclusive are left out. The source made the active and inactive calls. Unless noted, the call rests on the fitted dose curve; in most records, active means well fitted curve in the direction sought with a large enough effect; inconclusive means small, poorly fitted or top-dose-only effect, or another doubt; inactive means no such curve, though single readings can be large; an effect the other way counts as inactive or inconclusive.

Cytochrome P450 2D6 (Homo sapiens), sequence (P10635 whole entry, looked up): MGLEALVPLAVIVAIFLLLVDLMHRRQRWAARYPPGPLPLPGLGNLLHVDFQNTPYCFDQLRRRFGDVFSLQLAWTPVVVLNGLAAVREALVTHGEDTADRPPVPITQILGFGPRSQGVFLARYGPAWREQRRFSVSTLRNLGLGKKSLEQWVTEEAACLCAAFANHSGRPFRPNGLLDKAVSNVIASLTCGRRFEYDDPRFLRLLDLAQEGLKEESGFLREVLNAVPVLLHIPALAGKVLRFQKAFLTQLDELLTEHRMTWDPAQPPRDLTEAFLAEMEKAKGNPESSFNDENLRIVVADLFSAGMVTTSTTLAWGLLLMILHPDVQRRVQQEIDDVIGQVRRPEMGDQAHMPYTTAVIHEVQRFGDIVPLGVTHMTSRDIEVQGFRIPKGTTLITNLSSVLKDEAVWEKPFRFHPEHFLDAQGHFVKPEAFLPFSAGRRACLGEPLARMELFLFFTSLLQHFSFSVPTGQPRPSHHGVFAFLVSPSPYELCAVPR
Cytochrome P450 2C9 (Homo sapiens), sequence (P11712 whole entry, looked up): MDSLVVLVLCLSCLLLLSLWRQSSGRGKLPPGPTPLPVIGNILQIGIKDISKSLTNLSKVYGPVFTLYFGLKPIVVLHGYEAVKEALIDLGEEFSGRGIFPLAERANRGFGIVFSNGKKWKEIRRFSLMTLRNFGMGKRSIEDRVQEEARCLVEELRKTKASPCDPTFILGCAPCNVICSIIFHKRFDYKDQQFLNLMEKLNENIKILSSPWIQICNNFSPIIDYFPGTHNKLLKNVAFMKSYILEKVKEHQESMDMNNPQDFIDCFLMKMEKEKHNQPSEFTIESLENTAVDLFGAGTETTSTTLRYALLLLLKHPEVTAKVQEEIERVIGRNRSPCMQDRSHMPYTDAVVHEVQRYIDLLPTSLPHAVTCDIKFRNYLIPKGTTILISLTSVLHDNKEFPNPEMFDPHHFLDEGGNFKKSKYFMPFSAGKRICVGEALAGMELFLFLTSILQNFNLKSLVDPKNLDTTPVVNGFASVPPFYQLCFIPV

For the molecule `CC(=O)O[C@@H]1[C@H]2CC[C@H]3[C@@](C)(O)[C@@H]4C[C@H](O)C(C)(C)[C@@]4(O)[C@H](O)C[C@@]13C[C@@]2(C)O`, the Potency result (in [1]; in [2]; in test [3]; in test [4]; in the test with CRL-7250; with CAOV3) was “inactive” each time. In addition, the Potency entry in the test on HeLa and in the test with SKOV3 was “inactive” each time. In the test with KB-3-1, the max response was 2.41% (inactive).

Regarding `COC(=O)[C@]12CCCC(C)(C)C1CCc1cc(C(C)C)c(O)c(O)c12` (stereo not given in full), the Potency entry (in [1]; with CAOV3; in the test on SKOV3) was “inactive” each time. In addition, the Potency in test [2] is 4.47 µM (active). Moreover, the max response in the test on KB-3-1 is -12.9% (inactive). The outcome with HACAT was inactive.

On to `C=CC/C=C\C/C=C\CCCCCCCc1cc(O)cc(O)c1`, for which the Potency entry (in test [1]; in test [4]; in the test with CAOV3; with HeLa; in the test on SKOV3) was “inactive” throughout. Moreover, the max response in the test on KB-3-1 was -0.409% (inactive). Besides, the result with HACAT was inactive.

In the case of `C/C=C1/CN2CC[C@]34C(=Nc5ccc(OC)cc53)C2C[C@@H]1C4(CO)C(=O)OC` (stereo not given in full), the Potency entry (in test [1]; in test [2]; in test [5]; in [3]; in test [4]; in the test on CAOV3) was “inactive” in each case. Besides, the Potency result in the test on HeLa and in the test with SKOV3 was “inactive” in each case. Moreover, the max response with KB-3-1 was 0.853% (inactive). Further, the result in the test with HACAT was inactive.

For `COc1ccc2c3c4n(c2c1)[C@@H](C=C(C)C)OOC(C)(C)C[C@@H]4N1C(=O)[C@@H]2CCCN2C(=O)[C@]1(O)[C@H]3OCC=C(C)C`, the Potency entry (in test [1]; in [5]; in test [3]; in test [4]; with CRL-7250; with CAOV3) was “inactive” throughout. Also, the Potency entry in the test on HeLa and with SKOV3 was “inactive” throughout. Moreover, the max response with KB-3-1 is 8.3% (inactive).

`CC(=O)O[C@H]1CN2CCC1CC2`: the Potency entry (in test [6]; in [1]; in test [5]; in test [3]; in test [4]; in the test on CAOV3) was “inactive” throughout. For the same molecule, the Potency entry in the test with HeLa and in the test on SKOV3 was “inactive” each time. For the same molecule, the outcome in the test with KB-3-1 was inactive.

As for `COc1ccc(CN(C(=O)[C@@H](N)Cc2c(C)cc(C(N)=O)cc2C)[C@@H](C)c2ncc(-c3ccccc3)[nH]2)cc1C(=O)O`, the Potency entry (in [1]; in test [2]; in test [3]; in the test with CAOV3; with HeLa; in the test with SKOV3) was “inactive” throughout. For the same molecule, the activity change, negative = inhibition in test [7] was -25.7%. In the test on KB-3-1, the max response is 2.03% (inactive).

Regarding `CC[C@H]1C2CC3[C@@H]4N(C)c5ccccc5[C@]45C[C@@H]([C@H]2[C@H]5O)N3[C@H]1O`, the Potency entry (in test [5]; in the test on CAOV3; in the test on HeLa; in the test on SKOV3) was “inactive” in each case. Further, in the test on KB-3-1, the max response was 2.51% (inactive). Further, the result with HACAT was inactive.

For the molecule `C=C1[C@@]23C(=O)O[C@H](C)[C@]24O[C@@]2(C(=C)[C@]5(C=CC(=O)OC5(C)C)CC[C@]32C)[C@H](O)[C@@]1(C)OC4=O`, the Potency result (in [1]; in [5]; in [3]; in the test on CAOV3; with HeLa; with SKOV3) was “inactive” in each case. Also, the max response with KB-3-1 is -4.55% (inactive). Further, the outcome in the test on HACAT was “inactive [at 17.4 µM]”.

Take `C1=C(c2cnc[nH]2)c2ccsc2CC1`: the Potency result (in test [1]; in test [2]; in [4]; with CAOV3; in the test on HeLa) was “inactive” each time. Also, the Potency in test [8] was 12 µM (active); in [9], 3.38 µM (active); in [3] it was 10.6 µM (active). Moreover, in the test with KB-3-1, the max response is -3.3% (inactive). Besides, the molecule was called inactive with HACAT.

`CS[C@]1(CO)C(=O)N2[C@H]3C(=CC=C[C@@H]3O)C[C@@]2(SC)C(=O)N1C`: the Potency result (in test [6]; in test [1]; in [5]; with CRL-7250; in the test with HeLa; in the test on SKOV3) was “inactive” in each case. In the test with KB-3-1, the outcome was inactive.

As for `O=C1N[C@@H](Cc2ccccc2)CN2CCCC[C@@H]12`, the Potency entry (in test [1]; in test [2]; in test [5]; in [3]; in test [4]; with CAOV3) was “inactive” throughout. For the same molecule, in the test on SKOV3, the Potency result is “inactive”. Also, in the test on KB-3-1, the max response is 1.17% (inactive). The molecule was called inactive in the test on HACAT.

As to `C[C@]12CCC(=O)C=C1CC[C@@H]1[C@@H]2[C@@H](O)C[C@]2(C)C(=O)CC[C@@H]12`, the Potency entry (in test [1]; in test [5]; in [3]; in test [4]; in the test with CRL-7250; in the test on CAOV3) was “inactive” throughout. The Potency result with HeLa and in the test on SKOV3 was “inactive” in each case. For the same molecule, in the test on KB-3-1, the max response is 6.55% (inactive).

Turning to `CN1CCc2cc3c(cc2C1C1OC(=O)c2c1ccc1c2OCO1)OCO3` (stereo not given), the Potency result (in test [1]; in test [3]; in test [4]; in the test with CAOV3; in the test with HeLa; in the test on SKOV3) was “inactive” in each case. In addition, the max response with KB-3-1 was -4.22% (inactive).

Turning to `CN1CCc2cc3c(cc2[C@H]1[C@@H]1OC(=O)c2c1ccc1c2OCO1)OCO3`, the Potency entry (in test [6]; in test [1]; in test [2]; in test [5]; in test [4]; in the test with CAOV3) was “inactive” in each case. Moreover, the Potency result in the test with HeLa and with SKOV3 was “inactive” in each case. Besides, the molecule was called inactive in the test on KB-3-1 and in the test with HACAT.

Regarding `CNC(=O)c1cc(C#N)cc(C)c1NC(=O)c1cc(Br)nn1-c1ncccc1Cl`, the Potency entry (in test [3]; in test [4]; with CAOV3; in the test on HeLa; in the test with SKOV3) was “inactive” in each case. Further, the max response with KB-3-1 was -25.7% (inactive).

On to `NC(=O)c1ncn2c1CN=C(c1ccccc1Br)c1cc(F)ccc1-2`, for which the Potency entry in test [2], in test [8], in test [9], in test [5], in test [3] and in test [4] was “inactive” in each case. The Potency entry in the test on CAOV3, in the test with HeLa and in the test with SKOV3 was “inactive” throughout. For the same molecule, in the test with KB-3-1, the max response was 5.47% (inactive).
